Screen size: about 52,000 compounds; about 4,300 (8.3%) were called active. No stated cut-off is given here; in the data, active means survival mostly below about 52% (no sharp cut-off); inactive means mostly above about 56%. The list comes from a sample in which actives are over-represented; it also holds similar structures and randomly drawn compounds.

The experiment deals with DeltatarO mutant. The experiment in a line: S. aureus survival, RN4220 and DeltatarO strains – OD600, teichoic acid synthesis inhibitors, primary screen (AID 463173). The conditions noted are these: S. aureus RN4220 wild type/DeltatarO growth, OD600, 18 h, active compounds read low, screened at 18.75 µg/mL (by protocol).
On to `CC(C)c1ccc(C2N3CC4(C)CN2CC(c2ccccc2)(C3)C4=O)cc1` (centres undefined), for which the survival was 80% (inactive).

`CCCCCCSc1nnc2c(n1)OC(C)Nc1ccc(Br)cc1-2` (centres undefined): the survival was 75% (inactive).

With `Cc1cc(Nc2ccc(Br)cc2)n2nc(-c3ccccc3C)nc2n1`, the survival was 27% (active).

With `Cc1ccc2c(CNCc3cccs3)c(C(=O)O)n(Cc3ccc(F)cc3)c2c1`, the survival is 82% (inactive).

Take `CC(C)N1C(=O)C(O)(c2c[nH]c3ccccc23)c2ccccc21` (centres undefined): the survival was 129% (inactive).

In the case of `COc1ccc(Cn2c(CNS(=O)(=O)c3ccc4c(c3)CCCC4)nc3cccnc32)cc1`, the survival is 128% (inactive).

`CCCCN(C(=O)C1CCC1)c1nnc(-c2ccncc2)s1`: the survival is 96% (inactive).

Regarding `COc1cc(C(=O)Nc2ccc(OCc3cc(=O)n4ccc(C)cc4n3)cc2)cc(OC)c1OC`, the survival is 8% (active).

`CCOc1ccccc1Oc1ncnc2c1oc1ccccc12`: the survival is 83% (inactive).

Consider `Cc1ccc(C)c(NC(=O)C(C)n2c(=O)cc(C(F)(F)F)c3c(C)nn(C)c32)c1` (centres undefined), for which the survival was 89% (inactive).

`COc1ccc2c(C)cc(SCC(=O)Nc3nsc(-c4ccccc4C)n3)nc2c1`: the survival is 35% (active).

`COc1ccccc1OCC(=O)Nc1c(C(=O)c2ccc(C)cc2)oc2ccccc12`: the survival is 82% (inactive).

With `CCn1c(SC)nnc1C1CCCN(Cc2ccccc2)C1` (centres undefined), the survival is 100% (inactive).

Regarding `CCOC(=O)c1cc2c(=O)n3ccccc3nc2n(CC2CCCO2)c1=NC(=O)c1ccc(OC)cc1OC` (centres undefined), the survival is 38% (active).

As to `CCN(c1ccccc1C)S(=O)(=O)c1ccc(N2CCCCS2(=O)=O)cc1`, the survival was 125% (inactive).

On to `CC(CC1C(C#N)=C(N)SC(N)=C1C#N)c1ccccc1` (centres undefined), for which the survival is 51% (inactive).

For `CCc1ccc(C2N=C(N)Nc3nc4ccccc4n32)cc1` (centres undefined), the survival is 137% (inactive).

As for `CCc1ccc(NC(=O)N2CCN(C(=O)c3nsc4ccccc34)CC2)cc1`, the survival is 87% (inactive).

Consider `COc1ccc(NC(=O)c2cc(C3CC3)nc3c2c(C)nn3-c2ccccc2)cc1`, for which the survival is 53% (inactive).

Take `CCN(CC)S(=O)(=O)c1ccc2c(c1)N(CC(=O)N1CCN(c3ccc(F)cc3)CC1)C(=O)CO2`: the survival was 94% (inactive).

Turning to `CN(c1ccccc1)S(=O)(=O)c1nnc(NC(=O)c2ccco2)s1`, the survival is 47% (inactive).

On to `O=C1CC(c2ccccc2)Sc2nc(-c3ccc(F)cc3)nn21` (centres undefined), for which the survival is 81% (inactive).

Regarding `CCOc1cc(C2C(C(=O)OC)=C(C)NC3=C2C(=O)c2ccccc23)cc(Cl)c1O` (centres undefined), the survival is 29% (active).

For the compound `CCc1cc2c(cc3c(=O)n(CCCC(=O)NCc4cccc(Cl)c4)ncn32)s1`, the survival was 67% (inactive).

With `O=S(=O)(Nc1ccccn1)c1cccs1`, the survival is 83% (inactive).

As for `CCOc1ccc(CNC(=O)c2ccc(NC(=O)N3CCCCc4ccccc43)cc2)cc1OC`, the survival is 73% (inactive).

As for `Cc1ccc(Cl)cc1NC(=O)C1CCCN(S(=O)(=O)c2c(C)noc2/C=C/N(C)C)C1` (centres undefined), the survival was 51% (inactive).

In the case of `COc1ccc(-c2onc(C)c2C)cc1S(=O)(=O)N1CCN(c2ccc(Cl)cc2)CC1`, the survival is 64% (inactive).

Regarding `CCC(C)n1c(=O)c2sccc2n2c(CCCC(=O)N3CCN(c4ccccc4)CC3)nnc12` (centres undefined), the survival is 89% (inactive).

Take `CCN(c1ccccc1)C(CNS(=O)(=O)c1ccccc1)c1ccccc1` (centres undefined): the survival was 71% (inactive).

As to `COc1ccc(-c2ccc3c(N)c(C(=O)c4ccc(OC)c(OC)c4)sc3n2)cc1`, the survival was 52% (inactive).

In the case of `CCC(C(=O)Nc1ccc(C(=O)OC)cc1)n1nc(-c2ccc(C)cc2)c2c(c1=O)CCCC2` (centres undefined), the survival is 102% (inactive).

As to `CCc1ccc(S(=O)(=O)NCCc2csc3nc(-c4ccccc4)nn23)s1`, the survival is 109% (inactive).

As for `CCOC(=O)c1cc(S(=O)(=O)N2CCN(c3ccc(C(C)=O)cc3)CC2)[nH]n1`, the survival was 126% (inactive).

On to `COc1cc(NC(=O)C2CCN(c3cnccn3)CC2)cc(OC)c1`, for which the survival was 79% (inactive).

With `COc1ccccc1N1CCN(CC(O)COc2ccc(C)cc2C(C)(C)C)CC1` (centres undefined), the survival is 1% (active).

On to `CSc1ccc(-c2nc3cc(C)ccn3c2Nc2ccc(C)cc2)cc1`, for which the survival was 95% (inactive).

`O=C(NCc1ccccc1Cl)c1ccc2nc(Cc3ccccc3)oc2c1`: the survival is 60% (inactive).

Take `CCOC(=O)C(Cc1c[nH]c2ccccc12)NC(=O)COc1ccc(Cl)c(C)c1` (centres undefined): the survival is 36% (active).

Take `O=C(CS(=O)(=O)c1nc(-c2ccc(Cl)cc2)cn1-c1ccccc1)Nc1ccc(F)cc1F`: the survival was 50% (active).

As for `CCOC(=O)c1ccc2oc(=O)n(Cc3ccccc3)c2c1`, the survival is 83% (inactive).

Turning to `CCCCOc1ccc(C2C(=O)N(C3CCCCC3)CC(=O)N2C2CCCCC2)cc1` (centres undefined), the survival is 94% (inactive).

Consider `COc1ccc(C)cc1NC(=O)N1CC(C)Sc2ccccc21` (centres undefined), for which the survival is 55% (inactive).

`CCOC(=O)c1cnc2c(C)cc(C)cc2c1NCCN1CCOCC1`: the survival was 32% (active).

Regarding `CCOC(=O)c1ccccc1NC(=O)c1ccc2c(Cl)c3c(nc2c1)CCC3`, the survival was 96% (inactive).

On to `Cc1noc(NS(=O)(=O)c2ccc(NC(=O)c3ccc(Br)cc3)cc2)c1C`, for which the survival is 74% (inactive).

Take `Cc1ccc(N2CCN(C(=O)NCc3noc4ccc(C)cc34)CC2)c(C)c1`: the survival was 54% (inactive).

Take `CCn1c2c(c(=O)n3ncc(C(=O)Nc4ccc(OC(F)(F)F)cc4)c13)CN(Cc1ccc(OC)cc1)CC2`: the survival was 94% (inactive).

On to `CCc1ccc(CNC(=O)c2c(C)oc3ncn(CC(C)C)c(=O)c23)cc1`, for which the survival was 88% (inactive).

Consider `COC(=O)c1c(NC(=O)c2ccc(OC)cc2OC)sc2c1CCCCC2`, for which the survival was 47% (inactive).

Take `Cc1c(Cl)cccc1NC(=O)CCn1c(=O)c2cccn2c2ccccc21`: the survival is 49% (inactive).

In the case of `COc1ccc(-c2cn3cccnc3n2)cc1NC(=O)Nc1ccc(Cl)cc1`, the survival was 84% (inactive).

Take `O=C1CCc2cc(S(=O)(=O)NCc3ccc(Cl)cc3)cc3c2N1CC3`: the survival was 77% (inactive).

As to `O=C(Nc1ccc(F)cc1)[C@@H](c1ccccc1)N1Cc2ccccc2C1=O`, the survival is 38% (active).

With `O=C(Nc1c(C(=O)N2CCN(c3ccccc3F)CC2)oc2ccccc12)c1ccco1`, the survival is 69% (inactive).

Take `CCc1ccc(NC(=O)CSc2cn(CC(=O)N3CCOCC3)c3ccccc23)cc1`: the survival was 86% (inactive).

Take `CCOC(=O)CSc1nc2c(sc3ccccc32)c(=O)n1CCO`: the survival was -5% (active).

As for `O=C(CSc1nc(-c2ccccc2)cc(=O)[nH]1)Nc1ccccc1`, the survival is 77% (inactive).

Regarding `Cc1ccc(-c2onc(C)c2C)cc1S(=O)(=O)N1CCc2ccccc21`, the survival is 86% (inactive).

For the compound `CCOC(=O)CN1N=NC2C(=O)N(c3ccccc3)C(=O)C21` (centres undefined), the survival is 92% (inactive).

For the compound `COc1ccc2oc(=O)c(C(=O)NCCc3c(C)[nH]c4ccc(Br)cc34)cc2c1`, the survival is 45% (inactive).

In the case of `Cc1ccc(OCCSc2nc3ccccc3n2CC(=O)N2CCCCC2)c(C)c1`, the survival was 51% (inactive).

Turning to `CCCCC(=O)OC1=C(C(=O)c2ccccc2)N(CC)S(=O)(=O)c2ccccc21`, the survival was 52% (inactive).

For the compound `CC(=O)Nc1ccc(NC(=O)c2ccc(COc3ccc(Cl)cc3Cl)o2)cc1`, the survival was 46% (active).

Turning to `CCOc1ccc(CCNS(=O)(=O)c2c(C)nc3sc(C)cn3c2=O)cc1OCC`, the survival is 58% (inactive).

As for `COC(=O)c1c(NC(=O)c2nc(SCc3cccc(C)c3)ncc2Cl)sc2c1CCCC2`, the survival is 113% (inactive).

In the case of `CC(C)c1ccc(C2N=C(N)Nc3nc4ccccc4n32)cc1` (centres undefined), the survival was 101% (inactive).

For `Cc1ccc(NC(=O)Cn2cc(S(=O)(=O)N3CCC(C)CC3)c3ccccc3c2=O)c(Br)c1`, the survival is 84% (inactive).

With `Cc1cccc(-n2c(-c3ccco3)nc3c(cnn3-c3ccc(F)cc3)c2=O)c1`, the survival is 81% (inactive).

Regarding `O=C(c1ccc(F)cc1F)N1CCC(c2nc(-c3ccc(S(=O)(=O)N4CCCC4)cc3)no2)CC1`, the survival was 97% (inactive).

For `CCOC(=O)c1ccc(N2C(=O)c3[nH]nc(-c4ccc(OC)cc4)c3C2c2ccc(C)cc2)cc1` (centres undefined), the survival was 81% (inactive).

As for `CCc1ccc(CNC(=O)C2CCN(C(=O)N3CC(CC)Oc4ccc(C)cc43)CC2)cc1` (centres undefined), the survival is 55% (inactive).

On to `Cc1ccc(C)c(CNC(=O)c2ccc3c(c2)nc2n3CCC(C)C2)c1` (centres undefined), for which the survival is 91% (inactive).

On to `Cc1ccc2oc(-c3ccc(NC(=O)CCC(=O)O)cc3)nc2c1`, for which the survival was 86% (inactive).

With `CCOc1ccc(-c2nc(-c3ccccc3)c(-c3ccccc3)[nH]2)cc1OCC`, the survival is 142% (inactive).

For the compound `Cc1cccc2nc(-c3ccc(N(C)C)cc3)c(Nc3ccc4c(c3)OCO4)n12`, the survival is 102% (inactive).

`CS(=O)(=O)N1CCc2cc(C(=O)NCc3ccccc3)ccc21`: the survival was 81% (inactive).

As to `Cc1ccccc1-c1noc(CSc2nc(-c3ccc(F)cc3)cc(=O)[nH]2)n1`, the survival was 37% (active).

`COc1ccc(CNc2nc(-c3ccco3)nn2C(=O)CC(C)C)cc1`: the survival was 103% (inactive).

Regarding `Cc1cc(NC(=O)C2C3C(=O)N(c4ccccc4Cl)C(C(=O)NC(C)(C)C)C34C=CC2(C)O4)no1` (centres undefined), the survival is 108% (inactive).

For the compound `CN(Cc1ccccc1)C(C(=O)NC1CCCCC1)c1ccc(Cl)cc1` (centres undefined), the survival is 37% (active).

As to `O=C(N/N=C/c1ccc(-c2ccc(Cl)c(C(=O)O)c2)o1)c1ccncc1`, the survival was 68% (inactive).

For `COc1ccccc1NC(=O)c1ccc2c(Cl)c3c(nc2c1)CCCC3`, the survival was 15% (active).

Regarding `O=S(=O)(NCCc1nnc2ccc(SCc3ccccc3Cl)nn12)c1ccccc1`, the survival was 68% (active).

As to `CCCOc1ccc(C(=O)N(Cc2ccc(N(C)C)cc2)CC2CCCO2)cc1` (centres undefined), the survival is 64% (inactive).

As to `Cc1ccc([N+](=O)[O-])c(Oc2ncnc3c2oc2ccccc23)c1`, the survival is 101% (inactive).

As to `CCOc1nc(-c2ccc(C)cc2)ccc1-c1noc(-c2ccccc2F)n1`, the survival was 54% (inactive).

Regarding `COc1cccc(Cn2cc(S(=O)(=O)c3ccc(C)cc3)c(=O)c3cc4c(cc32)OCO4)c1`, the survival was 67% (inactive).

In the case of `Cc1cccc2c1-c1sc(C(=O)N3CCN(c4cccc(Cl)c4)CC3)cc1CO2`, the survival is 66% (inactive).

The values above are taken from PubChem BioAssay AID463173 (ICCB-Longwood Screening Facility, Harvard Medical School, 2010).
